PubChem BioAssay AID504843 (Broad Institute, 2011)
Hit rate of the full screen: of about 1,200 compounds, about 360 (30%) were called active. No rule for the calls is given here. Not all results are given here. Entries with a potency or affinity are not part of this list.

Assay: antibacterial activity by ATP level – BacTiter-Glo luminescence, cherry-picked samples, counter-screen, dose response (AID 504843);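 also: growth measured after 8 h incubation at 30 °C; 0% = median of sample compound wells and -100% = antibiotic control wells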
Conditions: bacterial growth; series mostly up to 15 µM; activity change, negative = inhibition: at the top concentration

Row | Compound | activity change, negative = inhibition
1 | CC1CCN(c2ccc(C(=O)NCc3ccco3)cc2[N+](=O)[O-])CC1 | -10.9% (inactive)
2 | CCN(CC)S(=O)(=O)c1cc(NC(=O)c2ccc(-n3cncn3)c([N+](=O)[O-])c2)ccc1C | 6.68% (inactive)
3 | CC1(C)C2CCC1(C)C(NC(=O)/C=C/c1ccccc1)C2 (stereo unspecified) | -17.4% (inactive)
4 | O=c1oc2ccccc2c(N2CCC(c3ccccc3)CC2)c1[N+](=O)[O-] | -11.2% (inactive)
5 | Cc1ccccc1N/N=C/c1ccc(C#N)cc1 | 13.8% (inactive)
6 | Cc1ccc(-c2nn(-c3ccccc3)cc2CC(=S)N2CCOCC2)cc1 | 16.7% (inactive)
7 | Cc1cccc(-n2c(SCC(=O)NC3CCCC3)nnc2-c2ccoc2C)c1 | 4.43% (inactive)
8 | O=C(CSc1nnc(-c2ccccc2)n1C1CCCCC1)N1CCCC1 | -4% (inactive)
9 | Cc1ccc(C2CC(c3ccccc3)n3ncnc3N2)cc1 (stereo unspecified) | 15.1% (inactive)
10 | CCn1c(C)cc(/C=C2/NC(=O)N(Cc3ccccc3F)C2=O)c1C | -2.29% (inactive)
11 | COc1cccc(NC(=O)c2ccc3c(SCC(=O)O)c4c(nc3c2)CCCC4)c1 | -8.76% (inactive)
12 | CC(=O)Nc1cccc(Oc2nc(C(F)(F)F)nc3ccccc23)c1 | 7.17% (inactive)
13 | Cc1ccc(OCCOCCNC(C)(C)C)c([N+](=O)[O-])c1 | 13.6% (inactive)
14 | N#Cc1ccccc1CSc1ccccn1 | -0.492% (inactive)
15 | CC(CN1CCOCC1)(NS(=O)(=O)c1ccccc1)c1ccccc1 (stereo unspecified) | -7.28% (inactive)
16 | O=C(CNC1CCCCCC1)Nc1ccccc1N1CCCCC1 | 2.03% (inactive)
17 | O=C(CNC1CCCCC1)Nc1cc(S(=O)(=O)N2CCOCC2)ccc1Cl | 11.2% (inactive)
18 | O=C(NCCOC(=O)c1cccs1)c1cccnc1 | -11.1% (inactive)
19 | COc1ccc(OC)c(-n2c(SCC(=O)N3CCc4ccccc43)nc3c(c2=O)SCC3)c1 | -3.67% (inactive)
20 | Fc1cccc(NC(=S)NCCCN2CCOCC2)c1 | 17.8% (inactive)
21 | O=C1CCCN1Cc1ccccc1 | 1.89% (inactive)

Row | Compound | activity change, negative = inhibition
22 | O=C(Cn1nc(C(=O)O)c2ccccc2c1=O)NCc1ccco1 | 16.7% (inactive)
23 | N#C/C(=C(/O)CN1CCN(c2ccccc2F)CC1)c1nc(-c2ccc(Cl)cc2)cs1 | -2.75% (inactive)
24 | C[C@@H]1CN([C@H](C)CO)C(=O)c2cc(NS(=O)(=O)c3cccs3)ccc2O[C@H]1CN(C)Cc1ccccc1 | 16.7% (inactive)
25 | COc1cc(/C=N/NC(=O)c2ccccn2)ccc1OC(=O)c1ccc(Br)cc1 | -2.98% (inactive)
26 | C(=N\Nc1ccccn1)/c1ccc(N2CCOCC2)cc1 | -20.3% (inactive)
27 | Cn1c(Cn2c(=O)sc3ccccc32)nnc1SCc1ccccc1F | -14.5% (inactive)
28 | CCCCCCc1ccc(N2C[C@H](Cc3ccccc3)[C@@H](CC(=O)NCc3ccc(OC)cc3)C2=O)cc1 | 5.21% (inactive)
29 | CCCC(=O)c1c[nH]c(C(=O)N2CCOCC2)c1 | -14.1% (inactive)
30 | CCCNC(=O)COc1coc(CN2CCN(c3ccccc3F)CC2)cc1=O | 6.92% (inactive)
31 | CCCc1[nH]nc2c1C(c1ccc(OC(=O)c3ccco3)cc1)C(C#N)=C(N)O2 (stereo unspecified) | 6.6% (inactive)
32 | CC(=O)c1ccc([C@H]2C[C@@]34CN(C(=O)OC(C)(C)C)S(=O)(=O)[C@H]3C[C@H]2O4)cc1 | 17% (inactive)
33 | CCOC(=O)CSc1nnc(CNC(=O)c2ccc([N+](=O)[O-])cc2)n1C | -4.14% (inactive)
34 | NC(=O)c1cc2ccc(O)cc2oc1=Nc1ccccc1 | 0.396% (inactive)
35 | Cc1ccc(NCc2nnc3n2CCCCC3)c(C)c1 | 5% (inactive)
36 | C[C@H](NS(=O)(=O)c1ccc(Cl)c(Cl)c1)C(=O)OCc1cc(=O)n2cc(Br)ccc2n1 | 2.78% (inactive)
37 | Cc1ccc(NC(=S)NC(=O)c2ccc(F)cc2)cc1S(=O)(=O)Nc1ccccc1Cl | 13.8% (inactive)
38 | COc1ccc(NS(=O)(=O)c2cc(NC(=O)CCc3ccc(OC)c(OC)c3)ccc2N2CCOCC2)cc1 | -7.67% (inactive)
39 | CCOC(=O)c1c(NC(NC(C)=O)C(Cl)(Cl)Cl)sc(C(C)=O)c1C (stereo unspecified) | -8.99% (inactive)
40 | OCc1ccnc2c(O)cccc12 | 17.6% (inactive)
41 | CCOC(=O)/C(C#N)=C/c1ccc(OCC(=O)Nc2ccccc2)c(OC)c1 | -1.9% (inactive)
